From PubChem BioAssay AID2401 (Southern Research Specialized Biocontainment Screening …, 2010) come the findings set out here.

The campaign covered roughly 2,200 compounds. About 530 (24%) were called active. The list is a sample of the results. Entries with a potency or affinity are not part of this list. A number with no mark means an inactive call.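 Rule for the calls: active = inhibition above a set limit at one or more concentrations of the dose series; inactive = inhibition under that limit at every dose.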

The nature of this test: S. Typhimurium nonspecific reporter signal inhibition – Salmonella Typhimurium, GFP fluorescence, counter-screen for PhoP regulon inhibitor project, dose response (AID 2401).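 Note: S. typhimurium with Mg-insensitive nmpC-GFP reporter grown at 10 µM Mg2+; drop in reporter fluorescence reflects general culture growth inhibition.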 The note with it: 4 h; series mostly up to 150 µM; inhibition: at the top concentration. For orientation: The purpose of a counterscreen is to sort out artefacts and off-target activity.
Consider `COC(=O)c1ccc(COC(=O)c2ccccn2)cc1`, for which the inhibition (usually the change of the read-out against control, counted positive when it falls) is -12%.
The value for `CC(O)c1ccc(OCCN(C)c2ccccn2)cc1` (centres undefined) was -2.97%; that for `CC(C)Cc1oc(C(=O)O)cc1CN` was 34%; that for `c1ccc2oc(SCc3cn4ccccc4n3)nc2c1` was 26.3%.
The value for `Cc1cc(C)n(-c2ccc(C(=O)Nc3nc4ccccc4s3)cc2)n1` was 11.3%; that for `C(=N\c1nc2ccccc2n1CCN1CCCCC1)/c1cccs1` was -10.7%; that for `CC(=O)c1cccc(NC(=O)Nc2cccs2)c1` was -12.9%.
The value for `CC(C)(C)c1ccc(-c2n[nH]c(=S)n2/N=C/c2ccncc2)cc1` was 0.52%; that for `COc1cccc(NC(=S)N/N=C2\CC(C)(C)Oc3ccc(O)cc32)c1` was -12%.
Regarding `N#CC(C#N)=c1ccc2c(c1)NC1(CCCCC1)N=2`, the “inhibition” value was 30.4%.
Consider `O=S1(=O)C=CC(Nc2ccccc2)C1` (centres undefined), for which the “inhibition” value is 2.14%.
Regarding `Brc1ccc(-c2cnc3n2CCCC3)cc1`, the “inhibition” value was 1.27%.
As for `O=C(Nc1nccs1)c1cc(-c2ccco2)nc2ccccc12`, the figure is 19.2%; as for `COc1ccccc1-c1cc(C(=O)Nc2cc(C)nn2-c2ccccc2)no1`, -9.01%.
The value for `CCCOC(=O)C(C)n1cnc2sc(C)c(C)c2c1=O` (centres undefined) was -22.4%; that for `COc1cc(C)nc(Nc2nc(C)c(C(C)=O)s2)n1` was -27.4%; that for `O=C(CSc1nnc(-c2cccs2)n1-c1ccccc1)NCc1ccc2c(c1)OCO2` was -11.6%.
Regarding `O=C(CCN1C(=O)c2ccccc2C1=O)Nc1ccc(-c2cn3ccsc3n2)cc1`, the “inhibition” value was -11.9%.
In the case of `Cc1cccc(C)c1NC(=O)CSc1nnc(NC(=O)CN2CCOCC2)s1`, the “inhibition” value was -25.4%.
As for `C(=N\N1CCN(C2c3ccccc3-c3ccccc32)CC1)/c1cccs1`, the figure is -18.1%.
As for `Cc1cc(/C=N/NC(=O)c2cccc([N+](=O)[O-])c2)c(C)n1-c1ccc(Cl)cc1Cl`, the figure is 37.6%.
As for `O=C(N/N=C/C1C(c2ccccc2)C1(Cl)Cl)c1cccc(Cl)c1` (centres undefined), the figure is 4.67%; as for `COc1cc([N+](=O)[O-])ccc1NC(=O)CN(C)C`, -22.9%.
For `Nc1nnc(CC(=O)N/N=C\c2cc([N+](=O)[O-])ccc2O)s1`, the “inhibition” value was 4.52%.
As for `O=C(N/N=C/c1ccc(Cl)cc1Cl)c1cccc(F)c1`, the figure is -20.8%; as for `Cc1ccc(N=Nc2ccc(O)c(/C=N\NC(=O)c3ccc(N)cc3)c2)cc1C`, -8.25%; as for `C/C(=N\NC(=O)C1CC1c1ccccc1)c1cccc([N+](=O)[O-])c1` (centres undefined), 5.2%.
With `COc1cccc(NC(=O)NCCCN2CCN(c3ccc(F)cc3)CC2)c1`, the “inhibition” value was 12.8%.
The value for `COc1cc(C2C(C(=O)c3ccc(C)o3)=C(O)C(=O)N2CCc2ccccc2)ccc1O` (centres undefined) was -22.6%.
The value for `CC(C)NC(=O)CSc1nc(N)c(NC(=O)c2ccccc2F)c(=O)[nH]1` was 5.87%; that for `Cc1ccc(Cl)cc1-c1ccc(/C=N/n2cnnc2)o1` was -25.3%.
The value for `Cc1cccc(C)c1NC(=O)CCCSc1nnc(-c2ccc(Cl)cc2)n1-c1ccccc1` was -15%.
Consider `CCCCn1c(-c2ccccc2)nc2c(=O)n(C)c(=O)[nH]c21`, for which the “inhibition” value is -16.6%.
Consider `Cc1noc(C)c1CSc1nc2ccccc2nc1NS(=O)(=O)c1ccc(Cl)cc1`, for which the “inhibition” value is 14.2%.
As for `O=C1NN(c2ccccc2)C(=O)/C1=C\c1coc2ccc(O)cc2c1=O`, the figure is 23.4%; as for `Cc1ccc2occ(/C=N/O)c(=O)c2c1`, 5.82%; as for `C/C(=C\C(=O)c1cccnc1)Nc1ccc(O)cc1`, -1.89%.
As for `CC(=O)Nc1ccc(OC(=O)c2cccnc2)cc1`, the figure is -41%.
As for `N/C(=N\OC(=O)Cc1ccc(Cl)cc1)c1cccnc1`, the figure is 7.23%.
As to `N/C(=N\OC(=O)COc1ccc(Cl)cc1)c1cccnc1`, the “inhibition” value is -0.64%.
The value for `CCCCn1c(SCC(=O)Nc2nnc(CC)s2)nc2c1c(=O)n(C)c(=O)n2C` was -12.7%.
As for `Cc1ccc(OCC(=O)N2CCN(S(=O)(=O)c3ccccc3)CC2)c([N+](=O)[O-])n1`, the figure is -13%; as for `O=C(CSc1nnc(-c2ccc(Br)cc2)o1)Nc1cccc2ccccc12`, -29.8%; as for `COc1ccc(CCN2CC3=C(C2=O)C(c2ccccc2)NC(=O)N3C)cc1OC` (centres undefined), -28.3%.
For `COc1ccc(C2=Nc3nc(-c4ccccc4)cn3C(c3ccc(OC)cc3)C2)cc1` (centres undefined), the “inhibition” value was 12.4%.
The value for `CC(C)CC(=O)N/C(N)=N/c1nc2ccccc2s1` was -11.2%; that for `O=C1NC(=Nc2ccccc2)/C(=C/c2ccco2)S1` was -0.32%; that for `O=C(CNC(=O)OCc1ccccc1)NCC(=O)N1CCCC1C(=O)OCc1ccccc1` (centres undefined) was -16.3%.
The value for `CC(NC(=O)CSc1nc2c(cc1C#N)CN(C)CC2)c1ccccc1` (centres undefined) was -20.3%.
As for `CCCn1c(N)c(C(=O)COC(=O)c2c(C)noc2C)c(=O)n(C)c1=O`, the figure is 4.48%; as for `CC(CO)(CO)NCc1ccc(-c2ccccc2)cc1`, -18.6%.
For the molecule `COc1ccc2c(c1)C1C=CCC1C(c1cc3c(cc1Br)OCO3)N2` (centres undefined), the “inhibition” value is 27.1%.
The value for `O=C1CCCc2c1cc(C(=O)NCc1ccco1)c(=O)n2-c1ccc(Cl)cc1` was -27.7%; that for `CCOc1ccccc1Nc1nc2ccccc2n2cnnc12` was -21.1%; that for `O=C(CCN1CCCCC1)NCC1OCCc2ccccc21` (centres undefined) was -14%.
For the molecule `O=C(CCN1CCc2ccccc2C(c2ccccc2)C1)c1ccc2c(c1)OCCO2` (centres undefined), the “inhibition” value is 34.7%.
The value for `c1ccc(Cn2nnc3c(NCc4ccc5c(c4)OCO5)nc(C4CC4)nc32)cc1` was 20.9%; that for `FC(F)Oc1ccc(NC(=S)NCc2nc3ccccc3[nH]2)cc1` was 4.23%; that for `O=C1C2CCCN2c2ccc(S(=O)(=O)N3CCOCC3)cc2N1Cc1ccccc1F` (centres undefined) was -5.87%.
As for `CCOc1cc(S(=O)(=O)N2CCN(CC)CC2)ccc1Cl`, the figure is -14.5%; as for `c1ccc(-n2cnc3cc(NCc4ccncc4)ccc32)cc1`, -21%.
The value for `CCCCn1c(/N=C/c2ccccc2NS(=O)(=O)c2ccc(C)cc2)nc2ccccc21` was 21.9%; that for `CCN(CC)C(=O)CP(=O)(c1ccccc1)c1ccccc1` was -19.4%.
For `O=c1[nH]c(CSc2nnc(NCCCN3CCOCC3)s2)nc2cc(Cl)ccc12`, the “inhibition” value is -2.07%.
As for `O=C(CSCc1cccc(CSCC(=O)Nc2ccc3ccccc3c2)n1)Nc1ccc2ccccc2c1`, the figure is -7.19%; as for `CCN(CC)S(=O)(=O)c1ccc2c(c1)nc(SCC(=O)N1CCOCC1)n2-c1ccccc1OC`, -29.7%.
In the case of `CCCc1cc(-c2nc(N)ncc2-c2ccc3c(c2)OCCCO3)c(O)cc1OC`, the “inhibition” value was -6.75%.
Take `O=S(=O)(c1ccc(S(=O)(=O)N2CCN(C/C=C/c3ccccc3)CC2)cc1)N1CCCC1`: the “inhibition” value is -7.27%.
As for `c1ccc(CNc2nc(N3CCN(Cc4ccccc4)CC3)nc3ccccc23)cc1`, the figure is 15.1%.
As for `CCN1CCN(c2oc(COc3ccc(Cl)cc3)nc2C#N)CC1`, the figure is -11.3%; as for `COc1ccc(NC(=O)C(Sc2nnc(-c3ccncc3)n2-c2ccccc2C)c2ccccc2)cc1Cl` (centres undefined), 39.3%.
Turning to `Cc1ccc(S(=O)(=O)NC2c3cccc4cccc(c34)C2Sc2n[nH]c(N)n2)cc1` (centres undefined), the “inhibition” value was -1.11%.
On to `Cc1ccc(S(=O)(=O)N2C(=O)CCC2C(=O)N2CCN(C)CC2)cc1` (centres undefined), for which the “inhibition” value is -6.94%.
As for `Cc1cccc(C=Nc2ccc3c(c2)oc2ccccc23)c1O`, the “inhibition” value was 2.82%.
The value for `COc1ccc2cc(C)c3nnc(SCC(=O)Nc4nc(-c5ccccc5)cs4)n3c2c1` was -14.2%; that for `c1ccc2cc(CSCc3nc4ccccc4[nH]3)ccc2c1` was 21.6%.
Take `CN(C(=O)c1ccc2c(c1)OCO2)C1(C(=O)NC2CCCCC2)CCCCC1`: the “inhibition” value was -27.6%.
The value for `CC(=O)Nc1ccc(C(=O)Nc2nc(-c3cc(C)n(Cc4ccccc4)c3C)cs2)cc1` was 17.5%.
The value for `O=C(CSc1nc2ccccc2o1)Nc1ccc(N2CCOCC2)c(Cl)c1` was 10.2%.
Consider `N#Cc1nc(-c2ccco2)oc1NCCCN1CCOCC1`, for which the “inhibition” value is -4.28%.
Consider `N#C/C(=C\c1c(Cl)cccc1Cl)c1nc2ccccc2[nH]1`, for which the “inhibition” value was -16.6%.
The value for `S=C(NN=C1C2CC3CC(C2)CC1C3)Nc1ccccc1` was -8.54%; that for `C=CCNc1ncnc2c1[nH]c1ccc(C)cc12` was 37%.
Turning to `Cc1ccc2[nH]c3c(NCc4ccccc4)ncnc3c2c1`, the “inhibition” value is -8.46%.
As for `COc1cccc(-c2nnc(SCC(=O)Nc3ccc(OC)c(OC)c3)n2N)c1`, the figure is 8.89%; as for `Cc1ccc(C=Nc2ccccc2C(N)=O)s1`, 19.4%.
As for `CC1(C)CC(=O)C=C(Nc2ccc(Br)cn2)C1`, the figure is -21.7%; as for `Cc1ccc(NC(=S)NCc2cccnc2)cc1`, -17.2%; as for `S=C(NCc1cccnc1)Nc1cccc(Cl)c1`, 8.84%.
The value for `OC(COCc1cccs1)CN1CCN(c2ccccn2)CC1` (centres undefined) was -21.3%; that for `Cc1oc(CC(C)C)c(CN)c1C(=O)O` was -14.3%; that for `Cc1nc(N)sc1Cc1ccc2c(c1)OCO2` was 24.2%.
As for `CC(=O)Nc1cccc(OCC(=O)Nc2ccc(F)cc2)c1`, the “inhibition” value is -31.6%.
The value for `CC(=O)Nc1cccc(OC(=O)c2ccoc2C)c1` was -30.2%; that for `CCN(CC)c1nc2n(c(=O)n1)CCO2` was -33.8%; that for `Cc1cc(O)ccc1Nc1nc2ccccc2nc1Nc1ccc(O)cc1C` was 33.7%.
As for `Cc1ccccc1Nc1nc(-c2sc(NC(=O)c3cccc(Cl)c3)nc2C)cs1`, the figure is 17%.
The value for `Cc1ccc(O)c(-c2cc(-c3cccc(F)c3)n[nH]2)c1` was 27.2%; that for `C=CCNC(=O)C(=O)NN=C1CCN(C)CC1` was -26.4%; that for `N#CCOC(=O)c1sccc1-n1cccc1` was -11.9%.
Turning to `O=C(Cc1ccccc1)Nc1cccc(N2C(=O)C=CC2=O)c1`, the “inhibition” value was 30.8%.
As for `Cc1ccc(C2NNC(=O)C2NC(=O)c2ccccc2)cc1` (centres undefined), the figure is -23.9%; as for `Cc1ccc(-c2nnn(CC(=O)Nc3ccccc3-c3ccccc3)n2)c(-n2cnnn2)c1`, 1.9%.
The value for `Cc1cc(Nc2ccc(Cl)cc2)nc(N)n1` was 32.1%.
The value for `CC(C)(C)c1nn(-c2ccccc2)c2[nH]c(=O)c(CNCc3ccco3)cc12` was -17.9%; that for `CC1(C)SC(=S)N(NC(=O)Nc2ccccc2)C1N(O)C(=O)Nc1ccccc1` (centres undefined) was -13.4%.
For the molecule `Cc1ccc(Nc2cc(C)nc3nc(C)nn23)cc1`, the “inhibition” value is -17.3%.
For `COc1ccc2c(c1)cc1n2CCN2CCCN=C12`, the “inhibition” value is 13.7%.
As for `O=P(Cc1cc[n+]([O-])cc1)(c1ccccc1)c1ccccc1`, the figure is -29.2%.
In the case of `CCOC(=O)CCCNC(=O)COC(=O)CCC(=O)c1ccc(F)cc1`, the “inhibition” value was 3.03%.
As for `CCCCn1cnc2c(cnn2-c2ccc(F)cc2)c1=O`, the figure is -17.3%; as for `Cc1cccnc1NC(=O)CCCN1C(=O)c2ccccc2C1=O`, 6.01%.
As for `O=C(CCN1C(=O)COc2ccccc21)NCCN1CCOCC1`, the figure is -16.8%.
As for `COc1cccc(/C=N/n2c(C)nc3ccccc32)c1OC`, the figure is -14%.
